High-throughput results as filed in PubChem.
A selection: hits, their analogues and other compounds. The true share with any hit is near 6.1%.
D1 antagonist = blocks dopamine activation of the human D1 receptor | P21728 | HEK293 TREx D1 cells, calcium flux, dopamine EC80; stronger effect = lower value | activity change, negative = inhibition, % at 10 µM | 3.2% of 360,000 active; in the data active means activity change below about -30%; further: on the % scale 0 is the no-effect control and ±100 the full control effect
Target sequence (P21728 whole entry, looked up): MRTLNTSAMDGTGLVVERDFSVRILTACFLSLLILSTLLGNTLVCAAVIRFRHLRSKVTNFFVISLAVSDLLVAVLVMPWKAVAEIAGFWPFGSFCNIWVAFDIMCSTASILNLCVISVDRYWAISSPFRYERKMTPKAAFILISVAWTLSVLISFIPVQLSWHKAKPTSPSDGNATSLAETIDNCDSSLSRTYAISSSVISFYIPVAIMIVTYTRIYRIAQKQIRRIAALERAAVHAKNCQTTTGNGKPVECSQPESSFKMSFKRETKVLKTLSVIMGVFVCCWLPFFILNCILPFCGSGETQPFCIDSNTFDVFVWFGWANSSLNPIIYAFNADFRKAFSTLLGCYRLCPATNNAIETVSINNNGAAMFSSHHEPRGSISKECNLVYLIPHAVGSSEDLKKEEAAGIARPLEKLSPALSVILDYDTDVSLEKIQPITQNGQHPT
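Antagonism measured as reduced calcium response to an EC80 dopamine addition following 180 s compound pre-read; cells were inducible HEK293 Trex D1 plated overnight at 30 C, read kinetically at 1 cycle/sec.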
DRD3 agonist = agonists of human D3 dopamine receptor | P35462 | D3R DiscoveRx beta-arrestin cells, luminescence, 90 min | max activation, % | 0.58% of 410,000 active | AID 652048; in the data active means max activation above about 30%; further: 0% is about no effect
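Agonist mode: compounds and dopamine controls were applied to plated cells for 90 min at 37 degrees C after an overnight attachment at 1500 cells/well. Luminescent read-out followed 30 - 60 minutes at room temperature with DiscoveRx detection reagent.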
D1 potentiator = enhances dopamine response at the human D1 receptor | HEK293 TREx D1 cells, calcium flux, dopamine EC20 potentiation | 0.036% of 360,000 active | P21728 | AID 504651 | potentiation, % at 10 µM; in the data active means potentiation above about 30%; further: 0% is about no effect
DRD3 antagonist = antagonists of human D3 dopamine receptor; AID 652054; max response, negative = inhibition, %; D3R cells, DiscoveRx beta-arrestin luminescence, antagonist mode; stronger effect = lower value; 2.5% of 360,000 active; P35462; in the data active means max response below about -50%; inconclusive means no clear call, values can overlap the other calls; further: on the % scale 0 is the no-effect control and ±100 the full control effect
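Cells plated overnight at 1500 cells/well, then exposed to library compounds with dopamine controls for 90 minutes at 37 degrees C. DiscoveRx reagent added for 30–60 minutes at room temperature; luminescence read, quantitative HTS format.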
D1 agonist = human D1 receptor agonism | 1% of 360,000 active | activation, % at 2 µM | HEK293 T-REx D1 cells, calcium flux, agonist mode; in the data active means activation above about 30%; further: 0% is about no effect
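Agonism was scored from calcium flux recorded over 180 s (1 read/s) after pintool compound addition, following a 10-cycle baseline. Cells were inducible force-coupled HEK293 TREx D1, plated overnight at 30 C and loaded with no-wash calcium dye.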
Numbers without * were called inactive.

Results for O=S(=O)(c1ccc(Cl)cc1)N1CCN(S(=O)(=O)c2ccc3c(c2)OCCO3)CC1 ?
D1 antagonist: 20; D1 potentiator: 8; D1 agonist: 2

Results for CN(CC(=O)Nc1ccc(F)cc1)C(=O)CCc1nc2ccccc2c(=O)[nH]1 ?
D1 antagonist: -5; DRD3 agonist: -16; D1 potentiator: 1; DRD3 antagonist: -54*; D1 agonist: 5

How did COCc1cc(C)[nH]c(=O)c1C#N do in these assays?
D1 antagonist: 9; DRD3 agonist: -10; D1 potentiator: 1; DRD3 antagonist: -53*; D1 agonist: 2

Results for Cc1cccn2c(=O)c3cc(C(=O)NCc4ccccc4)c(=N)n(CCOCCO)c3nc12 ?
D1 antagonist: -4; DRD3 agonist: -3; D1 potentiator: -2; D1 agonist: -2

What do the screens show for `CC(C)(C)[C@H]1C=C(C(N)=O)O[C@@H](OCc2ccc(CO)cc2)C1`?
D1 antagonist: -31*; DRD3 agonist: 0; D1 potentiator: 2; DRD3 antagonist: 10; D1 agonist: -3

What do the screens show for `O=C(Cn1c(-c2cccs2)cc2cc(F)ccc21)NCCc1ccc(Cl)cc1`?
D1 antagonist: 8; DRD3 agonist: 3; D1 potentiator: 0; D1 agonist: 0

What do the screens show for `Cc1cc2nc(N3C(=O)CNC3=S)sc2cc1C`?
D1 antagonist: -11; DRD3 agonist: -11; D1 potentiator: -1; DRD3 antagonist: -67*; D1 agonist: 1

What do the screens show for `CC(Oc1cccc(Cl)c1)C(=O)Nc1ccc(S(=O)(=O)N(C)C2CCN(C)CC2)cc1` (stereo unspecified)?
D1 antagonist: -62*; DRD3 agonist: -3; D1 potentiator: -8; DRD3 antagonist: 0; D1 agonist: 94*

What do the screens show for `CN(C)S(=O)(=O)c1ccc2c(c1)c(=O)c(C(=O)N1CCN(c3cccc(Cl)c3)CC1)cn2C`?
D1 antagonist: 14; DRD3 agonist: -10; D1 potentiator: 11; D1 agonist: 1

How did CCCc1nnc(NC(=O)CCC(=O)N2CCN(CCOc3ccc(C)cc3)CC2)s1 do in these assays?
D1 antagonist: 5; DRD3 agonist: 70*; D1 potentiator: 2; DRD3 antagonist: -17; D1 agonist: -1

Results for c1ccc(Cn2c(CNc3nc4ccccc4n3CCN3CCOCC3)nc3ccccc32)cc1 ?
D1 antagonist: 0; DRD3 agonist: -13; D1 potentiator: -3; DRD3 antagonist: -54*; D1 agonist: -2

What do the screens show for `Clc1ccc(SCc2cc(N3CCOCC3)nc(-c3ccccn3)n2)cc1`?
D1 antagonist: 34; DRD3 agonist: -23; D1 potentiator: 2; DRD3 antagonist: -53*; D1 agonist: 0

What do the screens show for `COc1ccccc1NC(=O)c1cc2cc3ccc(OC)c(Cl)c3nc2s1`?
D1 antagonist: -3; DRD3 agonist: -5; D1 potentiator: -1; D1 agonist: 0

How did S=C(NCc1ccccc1)NC1CCCCC1 do in these assays?
D1 antagonist: -3; DRD3 agonist: -4; D1 potentiator: -4; DRD3 antagonist: 20; D1 agonist: 1

How did CCc1ccc(-n2c(=O)c3sc4ccccc4c3n(CC(=O)N(CC)Cc3ccccc3)c2=O)cc1 do in these assays?
D1 antagonist: -7; DRD3 agonist: 4; D1 potentiator: 2; D1 agonist: 5

How did C[C@@H](CSc1ccccc1)CN1CC[C@H](O)CCC1=O do in these assays?
D1 antagonist: -31*; DRD3 agonist: 4; D1 potentiator: 1; DRD3 antagonist: 23; D1 agonist: -1

How did O=C(Nc1ccc2c(c1)OCCO2)C1CCCN(S(=O)(=O)c2cccc3nsnc23)C1 (stereo unspecified) do in these assays?
D1 antagonist: -36*; DRD3 agonist: 1; D1 potentiator: 38*; DRD3 antagonist: -4; D1 agonist: 0

What do the screens show for `CCN(CC)C(=O)C1c2ccccc2Oc2ccccc21`?
D1 antagonist: -1; DRD3 agonist: 4; D1 potentiator: 3; DRD3 antagonist: inconclusive; D1 agonist: 32*

What do the screens show for `CCN(CC)CCN(C(=O)/C=C/c1cccs1)c1nc2ccc(F)cc2s1`?
D1 antagonist: 11; DRD3 agonist: -18; D1 potentiator: -11; DRD3 antagonist: -71*; D1 agonist: 6

What do the screens show for `CC1CCCN(c2nc(-c3cccnc3)nc3scc(-c4ccccc4)c23)C1` (stereo unspecified)?
D1 antagonist: 5; DRD3 agonist: 34*; D1 potentiator: -4; DRD3 antagonist: 17; D1 agonist: 1

How did O=C(CCCn1c(=O)[nH]c2ccccc2c1=O)NCc1ccccc1Cl do in these assays?
D1 antagonist: -23; DRD3 agonist: -16; D1 potentiator: 0; D1 agonist: 0

How did CCOC(=O)C1(Cc2cccc(OC)c2)CCN(CC(O)CO)CC1 (stereo unspecified) do in these assays?
D1 antagonist: -44*; DRD3 agonist: -3; D1 potentiator: -6; DRD3 antagonist: -1; D1 agonist: 1

Results for CC[C@]12c3[nH]c4ccccc4c3CCN1C(=O)C(CC(=O)NCCCOC)C[C@@H]2C(=O)N1CCN(C(=O)C2CC2)CC1 (stereo partly specified) ?
DRD3 agonist: -16; DRD3 antagonist: -17

Results for CCOc1cccc2sc(N(CCN(C)C)C(=O)c3ccc4c(c3)OCCO4)nc12 ?
D1 antagonist: -16; DRD3 agonist: -19; D1 potentiator: -4; DRD3 antagonist: -66*; D1 agonist: 7

How did COc1ccc(Cn2c(CO)cnc2SCc2ccc(C)cc2)cc1 do in these assays?
D1 antagonist: -10; DRD3 agonist: -1; D1 potentiator: -5; D1 agonist: 16

How did CC(C)CC(=O)NC(NC(=S)Nc1sc2c(c1C#N)CCCC2)C(Cl)(Cl)Cl (stereo unspecified) do in these assays?
D1 antagonist: -32*; DRD3 agonist: -5; D1 potentiator: -7; DRD3 antagonist: -83*; D1 agonist: 13

Results for CCOC(=O)C1C(=O)C=C(c2ccc(C)cc2)CC1c1ccccc1 (stereo unspecified) ?
D1 antagonist: 0; DRD3 agonist: 4; D1 potentiator: 1; DRD3 antagonist: 1; D1 agonist: 2

Results for O=[N+]([O-])c1cc(S(=O)(=O)NC2=NCCCCC2)ccc1NCC1CCCCC1 ?
D1 antagonist: -33*; DRD3 agonist: -3; D1 potentiator: 0; DRD3 antagonist: 1; D1 agonist: 6

What do the screens show for `CCOC(=O)[C@]12CCC=C1N(Cc1cccc3ccccc13)C(=O)[C@H](CC(=O)NCC13CC4CC(CC(C4)C1)C3)C2`?
DRD3 agonist: 3; DRD3 antagonist: 20

Results for Cc1cccc(NC(=O)C2CCCN2S(=O)(=O)c2ccc3nc(-c4ccccc4)[nH]c3c2)c1 (stereo unspecified) ?
D1 antagonist: 0; DRD3 agonist: 13; D1 potentiator: -3; D1 agonist: 3
